Source: PubChem BioAssay
Compounds with a hit are over-represented: about 12% of the library has one in this group of screens.
USP8 inh – blocks human USP8 ubiquitin-rhodamine cleavage; P40818; purified USP8, Ub-rhodamine cleavage fluorescence, 30 min; inhibition, % at 20 µM; hit rate 4.2% among 47,000
Target sequence (P40818 whole entry, looked up): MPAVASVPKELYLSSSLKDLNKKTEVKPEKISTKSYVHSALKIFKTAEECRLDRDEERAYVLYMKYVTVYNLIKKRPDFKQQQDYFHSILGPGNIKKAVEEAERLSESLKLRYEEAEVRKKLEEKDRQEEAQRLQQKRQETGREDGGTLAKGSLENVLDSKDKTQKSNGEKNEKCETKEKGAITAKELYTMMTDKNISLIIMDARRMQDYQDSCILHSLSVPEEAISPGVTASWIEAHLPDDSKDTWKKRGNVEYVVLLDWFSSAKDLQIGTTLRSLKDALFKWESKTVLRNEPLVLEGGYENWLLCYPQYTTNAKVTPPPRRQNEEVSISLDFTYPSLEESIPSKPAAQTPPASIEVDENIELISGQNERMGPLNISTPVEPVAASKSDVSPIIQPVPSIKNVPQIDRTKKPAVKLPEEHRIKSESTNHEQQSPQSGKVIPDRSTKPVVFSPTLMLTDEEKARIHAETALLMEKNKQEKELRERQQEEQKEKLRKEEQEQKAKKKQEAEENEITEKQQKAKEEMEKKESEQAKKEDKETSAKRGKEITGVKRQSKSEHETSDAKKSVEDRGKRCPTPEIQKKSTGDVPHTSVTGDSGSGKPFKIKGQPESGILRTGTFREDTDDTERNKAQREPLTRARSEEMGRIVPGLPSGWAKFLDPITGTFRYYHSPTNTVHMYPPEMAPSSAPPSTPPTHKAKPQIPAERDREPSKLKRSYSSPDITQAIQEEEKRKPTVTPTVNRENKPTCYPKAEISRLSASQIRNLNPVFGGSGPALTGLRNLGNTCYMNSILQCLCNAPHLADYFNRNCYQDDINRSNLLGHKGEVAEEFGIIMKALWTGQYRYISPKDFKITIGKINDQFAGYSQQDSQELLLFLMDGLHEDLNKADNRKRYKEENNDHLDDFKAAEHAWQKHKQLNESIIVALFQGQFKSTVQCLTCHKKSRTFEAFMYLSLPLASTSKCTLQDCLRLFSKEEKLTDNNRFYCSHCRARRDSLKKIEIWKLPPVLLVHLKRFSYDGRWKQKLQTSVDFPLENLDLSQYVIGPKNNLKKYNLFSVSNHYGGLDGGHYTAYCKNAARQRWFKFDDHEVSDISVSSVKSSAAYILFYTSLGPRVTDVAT
USP17 inh – human USP17-like deubiquitinase inhibition | A8MUK1 | purified USP17, Ub-rhodamine cleavage fluorescence, 3 h | inhibition, % at 50 µM | hit rate 6.5% among 47,000 | AID 1645855
USP30 inh – human USP30 deubiquitinase inhibition. inhibition, % at 25 µM. hit rate 5.3% among 47,000. Q70CQ3. purified USP30, Ub-rhodamine cleavage fluorescence
Starred values were filed as active, the others as inactive. Cut-off read from the data, not from the text of the source: active = inhibition above about 30%; inactive = the rest.

O=C(NC1CCCCC1)C(c1ccc(F)cc1)N(Cc1ccc2c(c1)OCO2)C(=O)c1ccc(-c2ccccc2)[nH]1 (stereo unspecified) was read as USP8 inh -11.7 and USP30 inh -95.9.
`CCOC(=O)c1noc2ncnc(Nc3ccc(N4CCC(C)CC4)cc3)c12` gave USP8 inh 49.7*, USP17 inh 2.5 and USP30 inh -1.7.
`O=c1c(Nc2ccc(F)c(F)c2)nc2ccncc2n1Cc1ccccc1` gave USP8 inh -145.4, USP17 inh 23.3 and USP30 inh -49.2.
Screening O=C(Nc1nccs1)C1c2ccccc2C(=O)N(C2CCCC2)C12CCCCC2 (stereo unspecified) returned USP8 inh 7.5, USP17 inh -0.3 and USP30 inh -1.8.
CC(C)Cc1nc2sc3c(SCCc4ccccc4)ncnc3c2c2c1COC(C)(C)C2 was read as USP8 inh 23.2, USP17 inh 9.3 and USP30 inh 16.5.
Screening O=C(NCC(c1cccnc1)N1CCc2ccccc2C1)C(=O)Nc1ccc2c(c1)OCO2 (stereo unspecified) returned USP8 inh 24.4, USP17 inh 74.5* and USP30 inh -5.8.
Screening Cc1cccc(NC(=O)Nc2ccccc2OCc2cc(=O)n3cccc(C)c3n2)c1 returned USP8 inh 36.2*, USP17 inh 9.2 and USP30 inh 29.3.
CCNc1cc(N2CCCC(CCC(=O)NCc3cccc(C)c3)C2)ncn1 (stereo unspecified) was read as USP8 inh -196.5, USP17 inh -22.4 and USP30 inh -29.3.
For O=C(Nc1ccccc1)c1cncc(NS(=O)(=O)c2ccc3c(c2)OCCO3)c1 the results were USP8 inh -89.2, USP17 inh -31.6 and USP30 inh -57.1.
Screening CN(C)c1ccc(NC(=O)CC(NCc2ccco2)C(=O)O)cc1 (stereo unspecified) returned USP8 inh 6.5, USP17 inh 0.0 and USP30 inh -9.0.
For COc1cccc(N2CC(NS(=O)(=O)c3ccc4ccccc4c3)CC2=O)c1 (stereo unspecified) the results were USP8 inh -20.4, USP17 inh 28.0 and USP30 inh 33.5*.
Screening COc1cccc(NC(=O)Cn2c(=O)cc(-c3ccccc3)c3c(C)nn(-c4ccccc4)c32)c1 returned USP8 inh 9.3, USP17 inh 12.7 and USP30 inh 11.2.
Screening COc1cccc(C2CC(c3ccc(F)cc3)=NC3(CCN(C)CC3)N2)c1O (stereo unspecified) returned USP8 inh 40.9*, USP17 inh -5.7 and USP30 inh -51.8.
O=C1COc2ccc(-c3cc4n(c3)CCc3cc5c(cc3-4)OCO5)cc2N1 was read as USP8 inh 42.5*, USP17 inh 18.0 and USP30 inh -46.9.
Cc1cc(C)cc(NC(=O)c2ccc(CSc3ncnc4nc[nH]c34)cc2)c1 was read as USP8 inh -12.0, USP17 inh -9.2 and USP30 inh -19.0.
O=C(CCC(=O)N(c1ccccc1)c1ccccc1)Nc1ccc(F)cc1 was read as USP8 inh 1.1, USP17 inh -4.9 and USP30 inh 5.5.
Screening CCCn1c(=O)[nH]c2nc(N3CCCCC3)sc2c1=O returned USP8 inh -1.2, USP17 inh 32.5* and USP30 inh -25.4.
`c1ccc(C2CCCN2c2ccccn2)cc1` (stereo unspecified) gave USP8 inh -1.5, USP17 inh 3.2 and USP30 inh 4.5.
`CN(CCO)c1ncnc2c1sc1nc(-c3ccccc3)c3c(c12)CCC3` gave USP8 inh -6.1, USP17 inh -35.9 and USP30 inh -105.6.
`CCOc1ccc(CC(=O)NCc2ccc3[nH]c(C)cc3c2)cc1` gave USP8 inh 21.3, USP17 inh 18.6 and USP30 inh -50.2.
For Cc1nc(N2CCCC2)n(Cc2cccc(C#N)c2)c(=O)c1C the results were USP8 inh -0.5, USP17 inh 0.7 and USP30 inh -2.2.
Screening CCOc1ccc(CC(=O)N(C)c2nc3c(s2)CCc2occc2-3)cc1 returned USP8 inh -66.0, USP17 inh -6.7 and USP30 inh -4.8.
Screening COc1ccc(S(=O)(=O)N(Cc2ccco2)Cc2cc3ccccc3[nH]c2=O)cc1 returned USP8 inh -16.2, USP17 inh 10.9 and USP30 inh 42.0*.
For COc1ccccc1C(=O)Nc1ccc(C)c(N2CCCCC2=O)c1 the results were USP8 inh 18.1, USP17 inh 8.3 and USP30 inh 9.8.
`N#Cc1ccc(C(=O)N2C[C@H](OCc3ccccn3)[C@H]3COC[C@H]32)cc1` gave USP8 inh -53.7, USP17 inh -19.9 and USP30 inh -0.3.
`Cc1cccc(C(=O)Nc2nnc(Cc3cn(C)c4ccccc34)s2)c1` gave USP8 inh 33.5*, USP17 inh 27.4 and USP30 inh -61.9.
`COc1ccc(/C=C/C(=O)Nc2cccc(-c3nc4ncccc4o3)c2)cc1` gave USP8 inh -6.9, USP17 inh -15.9 and USP30 inh -141.8.
`Cc1nnc(Nc2cccc(C3CCCN(CC(N)=O)C3)n2)s1` (stereo unspecified) gave USP8 inh 5.1, USP17 inh 7.9 and USP30 inh 30.1*.
For COc1ccccc1CC(=O)Nc1ccc2nc(C)sc2c1 the results were USP8 inh -0.8, USP17 inh -5.1 and USP30 inh -30.9.
Cn1c(-c2ccccc2)c(C2c3ccccc3C(=O)N2CC(=O)NCC(N)=O)c2ccccc21 (stereo unspecified) was read as USP8 inh 6.5, USP17 inh 0.0 and USP30 inh -16.3.
For CCc1nnc2ccc(NC(=O)NC3CCCCC3)cn12 the results were USP8 inh -25.6, USP17 inh -23.3 and USP30 inh -51.7.
For Cc1ccc(NC(=O)c2cccc(N3C(=O)CCS3(=O)=O)c2)cc1C the results were USP8 inh -8.4, USP17 inh -11.7 and USP30 inh 0.8.
`Cc1cc(=O)n(CC(=O)NCc2ccc(Cl)cc2)c(N2CCOCC2)n1` gave USP8 inh 1.9, USP17 inh 3.3 and USP30 inh 18.6.
For COc1ccc(Cl)cc1NC(=O)c1cc(-c2ccncc2)n[nH]1 the results were USP8 inh 16.1, USP17 inh 13.0 and USP30 inh 20.4.
Screening COc1ccc(CNC(=O)C2CCCN(S(=O)(=O)Cc3ccc(Cl)cc3)C2)cc1 (stereo unspecified) returned USP8 inh 24.8, USP17 inh 13.8 and USP30 inh 47.0*.
`N#Cc1cccc(NC(=O)Cn2cccc(-c3nc(-c4ccccc4)no3)c2=O)c1` gave USP8 inh 22.6, USP17 inh -164.9 and USP30 inh inactive.
`O=C(NCc1ccc(F)cc1)c1cn(CC2CCCO2)cc2c(=O)n(-c3ccccc3)nc1-2` (stereo unspecified) gave USP8 inh -2.2, USP17 inh -1.7 and USP30 inh -0.4.
For COc1ccc(Cl)cc1C(=O)OCC(=O)NC1CCCc2ccccc21 (stereo unspecified) the results were USP8 inh 7.9, USP17 inh 3.7 and USP30 inh 3.3.
